The supplement of paper PMC6555819

Tests used:
Test in all cases: PBM binding z-score (relative to random genomic background probes); higher = stronger binding; sequences stand for … in GC…GCGATTGACAGCGTAGAATGAAGG
[1] = system: FXR:RXRa (NR concentration 270 nM, RXRa partner concentration 90 nM)
In short: (§1)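 Binding z-scores take random background probes as their reference. They come from custom Agilent 4×180K protein-binding microarrays incubated 1 h with ligand-free nuclear receptor dimers, with antibodies against each partner (one per run) detecting binding. Scanned fluorescence was regression-normalized.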

[2] = system: LXRa:RXRa (NR concentration 270 nM, RXRa partner concentration 90 nM)
In short: as §1

[3] = system: LXRa homodimer (NR concentration 270 nM)
In short: as §1

[4] = system: LXRb:RXRa (NR concentration 270 nM, RXRa partner concentration 90 nM)
In short: as §1

[5] = system: LXRb homodimer (NR concentration 270 nM)
In short: as §1

[6] = system: PPARa:RXRa (NR concentration 270 nM, RXRa partner concentration 90 nM)
In short: as §1

[7] = system: PPARg:RXRa (NR concentration 180 nM, RXRa partner concentration 90 nM)
In short: as §1

[8] = system: PPARg:RXRa 270nM:90nM, anti-RXR (NR concentration 270 nM, RXRa partner concentration 90 nM)
In short: as §1

[9] = system: PPARg:RXRa 30nM:10nM, anti-RXR (NR concentration 30 nM, RXRa partner concentration 10 nM)
In short: as §1

[10] = system: PPARg:RXRa 90nM:30nM, anti-RXR (NR concentration 90 nM, RXRa partner concentration 30 nM)
In short: as §1

[11] = system: PPARg:RXRa DBDmut IVT, anti-RXR (DBD mutation: RXRa K156A/R161A, NR concentration 270 nM, RXRa partner concentration 90 nM)
In short: as §1

[12] = system: PPARg:RXRa IVT, anti-PPARg (NR concentration 270 nM, RXRa partner concentration 90 nM)
In short: as §1

[13] = system: PPARg DBDmut:RXRa IVT, anti-PPARg (DBD mutation: PPARg1 K132A/R137A, NR concentration 270 nM, RXRa partner concentration 90 nM)
In short: as §1

[14] = system: PPARg DBDmut IVT, anti-PPARg (DBD mutation: PPARg1 K132A/R137A, NR concentration 270 nM)
In short: as §1

[15] = system: PPARg homodimer (NR concentration 180 nM)
In short: as §1

[16] = system: PXR:RXRa (NR concentration 270 nM, RXRa partner concentration 90 nM)
In short: as §1

[17] = system: PXR homodimer (NR concentration 270 nM)
In short: as §1

[18] = system: RARa:RXR (NR concentration 270 nM, RXRa partner concentration 90 nM)
In short: as §1

[19] = system: RARa homodimer (NR concentration 270 nM)
In short: as §1

[20] = system: RARb:RXRa (NR concentration 270 nM, RXRa partner concentration 90 nM)
In short: as §1

Sequence | PBM binding z-score [1] | PBM binding z-score [2] | PBM binding z-score [3] | PBM binding z-score [4] | PBM binding z-score [5] | PBM binding z-score [6] | PBM binding z-score [7] | PBM binding z-score [8] | PBM binding z-score [9] | PBM binding z-score [10] | PBM binding z-score [11] | PBM binding z-score [12] | PBM binding z-score [13] | PBM binding z-score [14] | PBM binding z-score [15] | PBM binding z-score [16] | PBM binding z-score [17] | PBM binding z-score [18] | PBM binding z-score [19] | PBM binding z-score [20]
CCGACTGGGGCAGAAAGGTTACCATCCCATCCGG | 0.0864 | 0.742 | -0.151 | 0.878 | -0.971 | 2.03 | 1.44 | 2.53 | 0.448 | 1.96 | 1.51 | 1.69 | -0.348 | -1.37 | 0.985 | 0.837 | -0.375 | 1.61 | -0.144 | 1.89
CCTTACGGCTCACGAGGTTATAGCACGACGAGCG | 0.307 | 0.723 | 0.155 | 0.376 | -0.33 | 0.625 | 0.887 | 0.128 | -0.0191 | 0.0892 | -0.0471 | -0.209 | -0.288 | 0.282 | 0.161 | 0.289 | 0.226 | 0.918 | 0.403 | 0.347
TCGAGTAGGTTACCAATGGTGCATTCAGCTTTCT | -0.236 | 1.22 | -0.491 | 0.425 | -1.1 | 0.801 | 0.0197 | 1.1 | 0.784 | 1.06 | 3.28 | 2.62 | -0.362 | -0.313 | -0.186 | -0.18 | -0.657 | 0.145 | -1.04 | 0.684
TCTTTTAGATCAAAGGTTAAGAAAGCCGAAGCCT | 1.68 | 2.05 | 0.26 | 2.19 | 0.802 | 4.08 | 6.36 | 6.92 | 6.34 | 7.4 | 2.09 | 3.01 | 1.08 | 1.12 | 1.05 | 2.05 | 0.154 | 2.88 | 0.435 | 2.07
CCGACTGGGCCATAAGGTTACCATAAGCCAGCCC | 0.273 | 1.84 | -0.402 | 0.636 | -0.941 | 1.4 | 1.57 | 2.48 | 0.644 | 2.05 | 1.93 | 2.16 | -0.459 | -1.39 | 0.396 | 0.04 | -0.806 | 1.15 | -0.622 | 1.06
CGAACTAGGTCATTCAGGACAGTGAATACATTGA | 4.37 | 2.73 | 0.67 | 2.11 | 0.253 | 4.49 | 7.24 | 6 | 3.42 | 5.66 | 8.1 | 7.91 | 2.05 | 1.68 | 1.19 | 2.04 | 1.68 | 2.17 | 0.688 | 3.61
AGCCAAAGTTCACTAGGTAACGTAAGATTCAGCT | 4.84 | 4.92 | 2.67 | 2.81 | 0.629 | 4.51 | 5.95 | 5.78 | 3.24 | 5.12 | 2.5 | 4.42 | 0.974 | 0.266 | 2.28 | 3.96 | 2.4 | 2.78 | 0.158 | 4.68
ACAGACAGGTGAATGAAGGTAACTCAGCTGGACG | 0.255 | -0.0154 | -0.43 | -0.273 | -0.569 | 0.447 | 0.97 | 0.258 | 0.0803 | 0.0876 | 0.834 | 1.06 | 0.562 | -0.518 | -0.217 | -0.156 | -0.221 | 0.42 | -0.316 | 0.743
CCTAGCAGGCCAGGGTCACTCAAGCATTTCGCTT | 2.38 | 1.67 | -0.285 | 1.95 | -1.05 | 3.1 | 0.907 | 1.65 | -0.362 | 0.635 | 0.393 | 0.98 | -0.961 | -1.38 | 1.04 | 2.63 | -0.595 | 3.17 | -0.537 | 2.73
AATACAGGGTCATCGTAGGCAAGAGTACGCACAG | 7.68 | 6.03 | 2.1 | 4.59 | 1.4 | 5.83 | 7 | 6.27 | 3.31 | 4.97 | 2.91 | 4.3 | 1.57 | 1.49 | 4.01 | 4.55 | 0.721 | 5.8 | 1.82 | 4.46
CGAACTAGGGCATTGACAGGACAGTGAATAGTAA | 0.151 | 0.0251 | 0.031 | -0.0451 | -0.654 | 2.23 | 3.32 | 2.68 | 0.522 | 1.83 | 6.82 | 6.53 | 1.42 | 0.993 | 0.464 | -0.229 | -0.0482 | -0.297 | 0.262 | 1.14
ATCTCTAGGGAAGACTCAGTTCAGTGAAGAACGC | -0.235 | 0.0835 | 0.196 | -0.00503 | 0.414 | -0.566 | -0.0585 | -0.317 | -0.477 | -0.307 | 0.54 | 0.0201 | 0.66 | 0.331 | 0.641 | 0.582 | 1.3 | -0.127 | 0.457 | -0.0542
AAAACGAGGGCACGCTGAGTTGATAGCAGAGTAG | 0.97 | 0.877 | -0.416 | 0.344 | -0.954 | 2.42 | 2.99 | 2.58 | 0.579 | 1.87 | 5.62 | 5.01 | -0.17 | 0.145 | 0.283 | 1.5 | 0.139 | 0.828 | -0.23 | 2.65
CGAACGAGGGCAAGAGTTGATAGCAAATGCCGAT | 0.442 | 0.206 | -0.493 | 0.236 | -0.921 | 1.52 | 2.3 | 2.48 | 0.687 | 1.92 | 3.38 | 2.22 | 0.196 | -0.307 | 0.163 | 0.404 | -0.197 | 0.316 | -0.216 | 2.38
AATACAGGGTCATAGTAGGCCAGAGTACGCACAG | 7.09 | 6.14 | 2.31 | 4.62 | 1.5 | 5.82 | 6.42 | 5.33 | 2.62 | 4.34 | 2.62 | 4.56 | 1.47 | 2.3 | 2.67 | 4.36 | 0.689 | 4.7 | 0.787 | 4.05
